The whole screen tested about 360,000 compounds, of which about 5,000 (1.4%) were called active. The full list was thinned out, with actives kept by preference. A number with no mark means an inactive call.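 The calls were made as follows: active = inhibition of 50% or more, scaled per plate between neutral and stimulator controls; inactive = the rest.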
Experiment: blockers of Ca2+-induced mitochondrial swelling – biochemical, isolated mouse mitochondria, absorbance, primary screen (AID 602449);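 also: 0% = DMSO wells given calcium and 100% = 1 mM EGTA wells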
Conditions: 30 min, at 10 µM, hits give high values
In the case of `Cn1c2c(c(=O)n(C)c1=O)C(c1cccc(F)c1)C(C#N)=C(N)O2` (stereo unspecified), the inhibition is reported as 1.8%. In the case of `O=C(NCCNc1ccc([N+](=O)[O-])cc1Cl)c1ccccc1F`, the inhibition is reported as 1%. In the case of `CSc1ncccc1C(=O)Nc1nc2ccc(F)cc2s1`, the inhibition is reported as 5.6%. `Cc1c(C(=O)O)nnn1-c1nonc1N` gave an inhibition of -1.7%. In the case of `Fc1cccc(Cc2c(-c3cccc(Cl)c3)nc3ccc(Br)cn23)c1`, the inhibition is reported as 2.5%. In the case of `C[C@@H](CN1CCC[C@H]1CN1C(N)=NC[C@@H]1Cc1ccccc1)N1C[C@@H](Cc2ccccc2)N(CCCC2CCCC2)C1=N`, the inhibition is reported as 73.7% (active). In the case of `O=C(Nc1nc2ccc([N+](=O)[O-])cc2s1)c1ccc(S(=O)(=O)N2CCCc3ccccc32)cc1`, the inhibition is reported as 78.1% (active). `O=C(Nc1cccc(S(=O)(=O)NC2=NCCC2)c1)c1ccc(F)cc1F` gave an inhibition of -0.6%. With `Cc1nc(-c2nnc(SCC(=O)Nc3cc(C(F)(F)F)cc(C(F)(F)F)c3)n2C)cs1` the inhibition was 4.6%. `CCOC(=O)N1CCC(NC(=O)C(NS(=O)(=O)c2ccc3c(c2)CCN3C(=O)CC)C(C)C)CC1` (stereo unspecified) gave an inhibition of -0.2%. `Cc1c(C(=O)NCCN2C(=O)S/C(=C\c3cccs3)C2=O)cccc1[N+](=O)[O-]` gave an inhibition of 1.1%. With `Cc1ccc(S(=O)(=O)N(CC(=O)Nc2cccc([N+](=O)[O-])c2)Cc2ccc(Cl)cc2)cc1` the inhibition was 80.3% (active). In the case of `COc1cc(C(=O)NCc2cc3cc(Cl)ccc3n2C)cc(OC)c1OC`, the inhibition is reported as 0.7%. `S=C(Nc1ccc(Br)cc1)NC1CCN(Cc2ccccc2)CC1` gave an inhibition of 3.1%. With `O=[N+]([O-])c1ccc(Sc2n[nH]c(-c3ccco3)n2)nc1` the inhibition was -1.5%. Work on `COc1cc(C2C(N3C(=O)c4ccccc4C3=O)C(=O)N2c2ccc(C)c(C)c2)cc(OC)c1OC` (stereo unspecified) yielded an inhibition of 3%. With `c1ccc2c(c1)C(=NC1CCCCC1)NC2=NC1CCCCC1` the inhibition was 67.5% (active). Molecule `O=C(/C=C/c1ccc(Cl)cc1)Nc1ccc(S(=O)(=O)Nc2ncccn2)cc1` has an inhibition of -0.3%. In the case of `Cc1sc(NC(=O)C2=COCCO2)c(C#N)c1C`, the inhibition is reported as -0.9%. With `COc1ccccc1CNC(=O)CCn1c(=O)sc2ccccc21` the inhibition was 0.2%. For `Cc1oc2cc([N+](=O)[O-])c(O)c([N+](=O)[O-])c2c1C(=O)c1ccc(Br)cc1`, the inhibition was 74.4% (active). In the case of `COCCCn1c(=O)/c(=C/c2ccccc2OC(C)C)s/c1=C(\C#N)C(=O)Nc1ccc(C(=O)O)cc1`, the inhibition is reported as 0.6%. Work on `COc1cc(OC)cc(/C(N)=N/O)c1` yielded an inhibition of 0.6%. `COc1ccc(CCOC(=O)CNC(=O)c2ccc(Cl)cc2Cl)cc1` gave an inhibition of 1.4%. `Cc1cc(Cl)ccc1-c1nc(NCCN(C)C)nc2ccsc12` showed an inhibition of 1.8%. `COc1cccc(/C=C(/CC(=O)Nc2ccc(N3CCOCC3)cc2)c2nc3ccccc3s2)c1` showed an inhibition of -0.3%. With `CC(NC(=O)COC(=O)c1ccc2ccccc2n1)c1ccccc1` (stereo unspecified) the inhibition was -0.2%. With `Cc1ccc(F)cc1NC(=O)CSCc1c(C)noc1C` the inhibition was -0.3%. `COc1cccc(NC(=O)CN(C)C(=O)CSC(=S)N2CCCC2)c1` showed an inhibition of -0.1%. With `O=[N+]([O-])c1cc(Cl)cc(/C=N/NC(=S)Nc2cc(S(=O)(=O)N3CCOCC3)ccc2Cl)c1O` the inhibition was 76.5% (active). With `COc1cccc(-c2cnc(OC(C)(C)C)nc2OC(C)(C)C)c1` the inhibition was -0.3%. With `CC1CCN(C2=NC(=O)/C(=C/c3cn[nH]c3-c3ccccc3)S2)CC1` the inhibition was 0.6%. In the case of `COc1cc(OC)cc(C(=O)NCC(=O)OCc2csc(-c3ccccc3)n2)c1`, the inhibition is reported as -4.3%. For `CC(C)CCOc1ccc(C(=O)C[N+]2(C)CCOCC2)cc1`, the inhibition was -1.9%. Molecule `O=C(CCN1C(=O)c2ccccc2C1=O)NNC(=O)c1ccc(Cl)cc1Cl` has an inhibition of -0.8%. Molecule `COc1ccccc1P(=O)(c1ccccc1)c1ccccc1NC(C)=O` (stereo unspecified) has an inhibition of 0.1%. Molecule `CCCC(=O)N1CCC1(C)C(=O)Nc1ccc(-n2cncn2)cc1` (stereo unspecified) has an inhibition of -1.3%. `COCCN1C(=O)C(=O)/C(=C(/O)c2ccc(S(=O)(=O)N3CCCCC3)cc2)C1c1ccc(OC)c(OC)c1` (stereo unspecified) showed an inhibition of -0.3%. In the case of `O=C(c1ccc(N2CCOCC2)c([N+](=O)[O-])c1)N1CCN(c2ccccc2F)CC1`, the inhibition is reported as 0%. In the case of `COc1ccccc1N1CCN(Cc2ccc(OC)c3ccccc23)CC1`, the inhibition is reported as 1.3%. Work on `COc1cccc(NC(=O)CSc2nnc(-c3cccnc3)o2)c1` yielded an inhibition of -1.2%. Molecule `Cc1ccc(CN(CC(=O)NCC2CCCO2)S(=O)(=O)c2ccc(C)cc2)cc1` (stereo unspecified) has an inhibition of 0.1%. For `O=C(c1ccc(N2CCCC2=O)cc1)N1CCN(c2ccc(C(F)(F)F)cc2[N+](=O)[O-])CC1`, the inhibition was 74.9% (active). For `CCCN(CCC)c1c([N+](=O)[O-])c(=O)oc2ccccc12`, the inhibition was -6.7%. For `CCC(C)NC(=O)c1nn(C)c(=O)c2ccccc12` (stereo unspecified), the inhibition was -0.2%. Work on `COc1ccc(CNC(=O)C(=O)N2CCC3(CC2)OCCN3S(=O)(=O)c2ccc(C)cc2)cc1` yielded an inhibition of 0.1%. In the case of `CC1(c2ccc3ccccc3c2)NC(=O)NC1=O` (stereo unspecified), the inhibition is reported as 0.6%. For `Cc1c(Cl)c([N+](=O)[O-])nn1CC(=O)NCC1CCCO1` (stereo unspecified), the inhibition was -1.6%. With `COc1cc(NC(=O)Nc2ccc(C)cc2)cc([N+](=O)[O-])c1` the inhibition was 104% (active). Molecule `COc1ccc(C)cc1NC(=S)Nc1ccccc1SC` has an inhibition of 0.6%. With `C/C(=N\NC(=O)c1ccc(C)cc1)C1C(=O)c2ccccc2C1=O` the inhibition was 57.8% (active). With `Cc1ccc(C(=O)Nc2nnc(C3=COCCO3)o2)cc1C` the inhibition was -0.8%. Molecule `CSCC[C@H](NC(=O)N1CCn2c1nc1ccccc12)C(=O)NCc1ccc2c(c1)OCO2` has an inhibition of -2.6%. Work on `CC[C@H]1OC(=O)[C@H](C)[C@@H](O[C@H]2C[C@@](C)(OC)[C@@H](O)[C@H](C)O2)[C@H](C)[C@@H](O[C@@H]2O[C@H](C)C[C@H](N(C)C)[C@H]2O)[C@](C)(O)C[C@@H](C)[C@@H]2N[C@@H](COCCOC)O[C@H]([C@H]2C)[C@]1(C)O` yielded an inhibition of -2.3%. In the case of `CSCCC(NC(=O)COc1ccccc1)C(=O)OCC(=O)c1cc2ccccc2o1` (stereo unspecified), the inhibition is reported as 0%. In the case of `Cc1ccc(CS(=O)(=O)CCC(=O)NC2CC2)cc1`, the inhibition is reported as -1.1%. With `CNS(=O)(=O)c1ccc(C(=O)NCC(=O)NCCc2ccc3c(c2)OCCO3)cc1` the inhibition was -1.7%. With `Cc1nc(CNS(=O)(=O)c2cc([N+](=O)[O-])ccc2C)cs1` the inhibition was 0.4%. Molecule `CS(=O)(=O)N(Cc1ccccc1)c1ccc(C(=O)NN=C2CCCCCC2)cc1` has an inhibition of 0.9%. Work on `CCCCNC(=S)NNC(=O)c1cc(C)on1` yielded an inhibition of -1.2%. In the case of `O=S(=O)(c1ccccc1)N1CCC(c2ccccc2)CC1`, the inhibition is reported as 1.4%. In the case of `Cn1c(=O)c(=O)n(C)c2cc(S(=O)(=O)NCCN3CCN(c4ccccc4F)CC3)ccc21`, the inhibition is reported as 1.9%. With `O=C(NC(=S)N1CCCCC1c1cccnc1)c1ccccc1` (stereo unspecified) the inhibition was -1.5%. With `COc1ccc(NC(=S)NCc2cccs2)c(OC)c1` the inhibition was 2.2%. In the case of `O=S(=O)(NCC1OCCc2ccccc21)c1ccccc1` (stereo unspecified), the inhibition is reported as 4.3%. Molecule `COc1ccc(-c2onc(C)c2-c2ccc3c(c2)OCCO3)c(O)c1` has an inhibition of 3.2%. For `c1ccc2c(C[n+]3csc4ccccc43)cccc2c1`, the inhibition was -1.7%. In the case of `O=C(Cc1ccccc1)Nc1c(C(=O)N2CCCCCC2)cnn1-c1ccccc1`, the inhibition is reported as -1.2%. For `OC(C#CCN1CCOCC1)(c1ccccc1)C1CCCCC1` (stereo unspecified), the inhibition was -2.4%. Work on `Nc1ncc(CN2CCCC(C(=O)Nc3ccc(-c4ccco4)cc3)C2)cn1` (stereo unspecified) yielded an inhibition of -0.6%. For `O=C(Nc1ccc(OC(F)(F)F)cc1)c1ccc2c(c1)no[n+]2[O-]`, the inhibition was 82.5% (active). Molecule `COCCNc1nc(NCc2ccc(NC(C)=O)cc2)c2sccc2n1` has an inhibition of -1.4%. Molecule `CS(=O)(=O)N(CC(=O)Nc1ccc(F)cc1)C1CCCCC1` has an inhibition of 1.1%. With `O=C(Nc1ccc2c(c1)OCCO2)c1ccc(Cl)c(S(=O)(=O)N2CCCCC2)c1` the inhibition was 9%. Work on `CCCCCN(C(=O)NC(=O)Nc1ccccc1C)S(C)(=O)=O` yielded an inhibition of 7.5%. For `Cc1cc(OCCCC(=O)NCCN2C(=O)S/C(=C\c3cccnc3)C2=O)ccc1Cl`, the inhibition was 84.3% (active). With `O=C(Nc1cccc(F)c1)c1coc(=O)c(Br)c1` the inhibition was 92.1% (active). For `CCN(CC(=O)Nc1c(F)cccc1F)C(=O)c1cnc(C)cn1`, the inhibition was 1.7%. In the case of `CCc1cc2c(NC3CCCC3)ncnc2s1`, the inhibition is reported as 87.6% (active). For `CCCc1nc2scc(-c3ccc(C)cc3)c2c(=O)n1N`, the inhibition was 89.9% (active). Molecule `CCOC(=O)/C=C/c1ccc(C(F)(F)F)cc1S(=O)(=O)NC(C)(C)C` has an inhibition of 2.5%. With `CCOc1cc(-c2noc(CCCC(=O)NC3CCCCC3)n2)ccc1OC` the inhibition was 0.3%. With `Cn1cnc(S(=O)(=O)N2C[C@@H](O)COC[C@@H]3O[C@H](CC(=O)NC4CCC4)CC[C@H]32)c1` the inhibition was -0.5%. For `COc1ccc(S(=O)(=O)Nc2cccnc2)c(Cl)c1Cl`, the inhibition was 0.5%. Molecule `Cc1cc(C(=O)CSc2nc(N)cc(=O)[nH]2)c(C)n1CCc1ccc(Cl)cc1` has an inhibition of -9%. With `O=C(CCCC(=O)N1CCN(c2cccc(Cl)c2)CC1)c1ccccc1` the inhibition was -0.6%. For `O=c1c2ccccc2nc2n1C(CSCc1ccccc1)CS2` (stereo unspecified), the inhibition was 52.1% (active). `O=C(OCc1nc2ccccc2[nH]1)C1CCCCC1` showed an inhibition of -0.1%. With `O=C(Nc1nc(-c2ccc3c(c2)OCO3)cs1)c1ccncc1` the inhibition was 72.3% (active). In the case of `CCCOc1ccc(C(=O)C(CCC(CNCC)C(=O)c2ccc(OCCC)cc2)CNCC)cc1` (stereo unspecified), the inhibition is reported as 73.6% (active). With `CCOC(=O)C1CSC(CC(=O)Nc2ccc(OCC)cc2)C(=O)N1` (stereo unspecified) the inhibition was 3.6%.

Reference: PubChem BioAssay AID602449 (Sanford-Burnham Center for Chemical Genomics, 2012)
